The list is not random: actives were taken first. Their share in the collection is about 17%.
TDP1 cell noCPT = qHTS for Inhibitors of human tyrosyl-DNA phosphodiesterase 1 (TDP1): qHTS in cells in absence of CPT; DT40 Tdp1-/- hTDP1 cells, no CPT, ATP luminescence, 48 h; Potency, µM (highest dose often 46.2 µM), for the others: at the highest dose activity change, negative = growth inhibition, usual class: inhibitors; 15% of 420,000 active; further: on the % scale 0 is the no-effect control and ±100 the full control effect; nearly all actives have a fitted effect of over 55% in size
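Growth kinetics read by CellTiter-Glo luminescence after ≥48 hr at 37 °C. Cells: DT40 Tdp1-/- stably carrying human TDP1, 400 per well, compound exposure in the absence of CPT (DMSO vehicle).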
TDP1 cell CPT = growth inhibition of DT40 Tdp1-/-;hTDP1 cells with camptothecin (screen for TDP1 inhibitors) | chicken DT40 Tdp1-/-;hTDP1 cells + 20 nM CPT, ATP luminescence, 48 h | Potency, µM (titrated, usually from 46.2 µM), without a hit: at the highest dose activity change, negative = growth inhibition, actives largely listed as inhibitors | 12% of 420,000 active | AID 686979; further: on the % scale 0 is the no-effect control and ±100 the full control effect; nearly all actives have a fitted effect of over 55% in size
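Chicken DT40 Tdp1-/- cells stably complemented with human TDP1 were seeded at 400 cells/well in medium containing 20 nM camptothecin, exposed to pin-transferred compounds, and grown at 37 °C for at least 48 hr. Viability was read as ATP luminescence.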
ATXN2 expr inh = reduces ATXN2 reporter expression in HEK-293 cells; HEK-293 ATXN2-luciferase reporter, luminescence, 24 h; Potency, µM (titrated, usually from 57 µM), for inactives: top-dose activity change, negative = inhibition, hits mostly inhibitors; 0.72% of 360,000 active; further: on the % scale 0 is the no-effect control and ±100 the full control effect; nearly all actives have a fitted effect of over 55% in size
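qHTS (up to 57 uM final) was run with 24 h compound exposure of reporter cells at 37 °C. Each well was multiplexed: SteadyGlo luminescence measured ATXN2-luciferase expression after a fluorogenic Gly-Phe-AFC viability readout (25 uM final).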
HepG2 tox = counter-screen for TGF-b inhibitors: cytotoxicity in HepG2 cells | 0.76% of 410,000 active | AID 588856 | Potency, µM (series often up to 46.1 µM), inactives show at the highest dose activity change, negative = cytotoxicity, most hits filed as cytotoxic | HepG2 CAGA-GFP viability, ATP luminescence, 18 h
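CellTiter-Glo luminescence gave cytotoxicity after 18 hours at 37 degrees C. The cells were HepG2 CAGA-GFP in 1% FBS DMEM, stimulated with 500 pg/mL TGF-beta after compound addition. %Activity was normalised to no-cell wells (complete cell-killing) and DMSO (no toxicity), and curves were fitted and classified.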
TGFb inhibitor = inhibitors of TGF-b signaling; HepG2 CAGA-GFP TGF-b/SMAD3 reporter, GFP fluorescence, 18 h; TGF-beta stimulated, 500 pg/mL final; Potency, µM (titrated, usually from 46.1 µM), for inactives: top-dose activity, negative = inhibition, hits mostly inhibitors; 1.2% of 410,000 active; further: on the % scale 0 is the no-effect control and ±100 the full control effect; nearly all actives have a fitted effect of over 65% in size
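Inhibition of TGF-beta-driven CAGA-GFP reporter expression in HEPG2 cells is measured by cellular GFP fluorescence after 18 h stimulation with 500 pg/mL recombinant TGF-beta in 1% FBS medium at 37 degrees C.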
S2 tox = reduces viability in counter-screen for ATXN expression inhibitors. 0.49% of 400,000 active. AID 651635. Potency, µM (top dose mostly 56.7 µM), most hits filed as cytotoxic. S2 cells (HEK-293 line with an ATXN2-luciferase reporter) viability, CellTiter-Fluor protease fluorescence, 24 h; further: nearly all actives have a fitted effect of over 40% in size
* = called active by the depositor; [ ] = another dose, or the depositor's remark. The call rests on the fitted dose curve; in most records, active means well fitted curve in the direction sought with a large enough effect; inconclusive means small, poorly fitted or top-dose-only effect, or another doubt; inactive means no such curve, though single readings can be large; an effect the other way counts as inactive or inconclusive. Potency means the concentration at half of the fitted maximal effect.

Results for Cc1ccc(S(=O)(=O)N2CCN(C(=O)COC(=O)/C=C/c3cccc([N+](=O)[O-])c3)CC2)c(C)c1 ?
TDP1 cell noCPT: 16µM*; TDP1 cell CPT: 9.2µM*; ATXN2 expr inh: 5%; HepG2 tox: 4%; TGFb inhibitor: 6%; S2 tox: inactive

Results for CCCn1c(SCC(=O)Nc2nc(-c3ccc(OC)cc3)cs2)nc2c1c(=O)n(C)c(=O)n2C ?
TDP1 cell noCPT: inconclusive; TDP1 cell CPT: inconclusive; ATXN2 expr inh: 2%; HepG2 tox: -2%; TGFb inhibitor: 1%; S2 tox: inactive

Results for CCc1nn2c(=O)cc(COC(=O)c3ccc(NC(=O)COc4ccccc4C)cc3)nc2s1 ?
TDP1 cell noCPT: -24%; TDP1 cell CPT: 12%; HepG2 tox: 0%; TGFb inhibitor: -2%

Results for Cc1ccc(NC(=S)NNc2ccc([N+](=O)[O-])cc2S(=O)(=O)Nc2ccccc2C(=O)O)cc1C ?
TDP1 cell noCPT: inconclusive; TDP1 cell CPT: inconclusive; ATXN2 expr inh: -7%; HepG2 tox: -14%; TGFb inhibitor: inconclusive; S2 tox: 32µM*

Results for COc1cc(C(=O)N/N=C/c2ccc3c(c2)c2ccccc2n3C)ccc1O ?
TDP1 cell noCPT: 15µM*; TDP1 cell CPT: inconclusive; ATXN2 expr inh: -9%; HepG2 tox: -29%; TGFb inhibitor: 7%; S2 tox: inconclusive

How did COc1ccc(NC(=O)c2c(C)oc3ccc(O)c(CN4CCCC(C)C4)c23)cc1Cl (centres undefined) do in these assays?
TDP1 cell noCPT: 16µM*; TDP1 cell CPT: 23µM*; HepG2 tox: 11µM*

Results for N#Cc1cc(C(=O)c2cc(Cl)ccc2O)cn(-c2ccccc2)c1=O ?
TDP1 cell noCPT: 1%; TDP1 cell CPT: 19%; ATXN2 expr inh: 1%; HepG2 tox: 4%; TGFb inhibitor: 11%; S2 tox: inactive

Results for C#CCOCCOCCOCCNc1nc(N2CCN(C(=O)[C@H](CCC(=O)O)n3cc([C@@H](N)CCCCN)nn3)CC2)nc(N2CCN(C(=O)[C@H](CCCCN)n3cc([C@@H](N)CC(N)=O)nn3)CC2)n1 ?
TDP1 cell noCPT: 2%; TDP1 cell CPT: 8%; ATXN2 expr inh: 9%; HepG2 tox: -1%; TGFb inhibitor: -17%; S2 tox: inactive

What do the screens show for `CCOC(=O)C1CCN(C(=O)CN2C(=O)CSc3ccc(S(=O)(=O)N4CCOCC4)cc32)CC1`?
TDP1 cell noCPT: 13%; TDP1 cell CPT: -6%; ATXN2 expr inh: 0%; HepG2 tox: 5%; TGFb inhibitor: 4%; S2 tox: inactive

What do the screens show for `COc1ccc(-c2cc(C(C)=O)c(C)n2CCC(=O)Nc2ccc(C)c(Cl)c2)cc1`?
TDP1 cell noCPT: 18µM*; TDP1 cell CPT: 15µM*; HepG2 tox: -30%; TGFb inhibitor: -16%

Results for CCOC(=O)c1ccc(NC(=O)Cn2nc3c4ccccc4n(Cc4cccc(F)c4)cc-3c2=O)cc1 ?
TDP1 cell noCPT: inconclusive; TDP1 cell CPT: 22%; ATXN2 expr inh: 15%; HepG2 tox: 4%; TGFb inhibitor: 0%; S2 tox: inactive

What do the screens show for `CN(C)c1cccc(F)c1C(=O)NC(=O)Nc1ccc(Cl)cc1`?
TDP1 cell noCPT: 6.5µM*; TDP1 cell CPT: 5.2µM*; ATXN2 expr inh: -8%; HepG2 tox: -20%; TGFb inhibitor: inconclusive; S2 tox: inactive

Results for COc1ccc(-c2nc3sc(CCNC(=O)c4ccc(C(C)(C)C)cc4)c(C)n3n2)cc1 ?
TDP1 cell noCPT: 8.2µM*; TDP1 cell CPT: inconclusive; ATXN2 expr inh: 29%; HepG2 tox: -21%; TGFb inhibitor: inconclusive; S2 tox: inactive

What do the screens show for `COc1cc(CNC(=O)c2ccc3nc(CCc4ccccc4)oc3c2)cc(OC)c1OC`?
TDP1 cell noCPT: 21µM*; TDP1 cell CPT: 21µM*; HepG2 tox: -1%; TGFb inhibitor: -15%

What do the screens show for `O=C(NCc1cc(Cl)cc(Cl)c1)c1ccc2sc([C@H]3C[C@H](O)[C@@H](CO)O3)nc2c1`?
TDP1 cell noCPT: inconclusive; TDP1 cell CPT: 21µM*; ATXN2 expr inh: 0%; HepG2 tox: -8%; TGFb inhibitor: 11%; S2 tox: inactive

What do the screens show for `Cc1ccc(NC(=O)Cn2c(=O)n(CCCCC(=O)NCCc3ccccc3)c(=O)c3ccccc32)cc1`?
TDP1 cell noCPT: -17%; TDP1 cell CPT: -20%; ATXN2 expr inh: -1%; HepG2 tox: 9%; TGFb inhibitor: -27%; S2 tox: inactive

What do the screens show for `CC(C)CCNC(=O)Cn1nc(N2CCN(c3ccccc3)CC2)ccc1=O`?
TDP1 cell noCPT: -18%; TDP1 cell CPT: -4%; ATXN2 expr inh: -7%; HepG2 tox: 1%; TGFb inhibitor: 7%; S2 tox: inactive

What do the screens show for `O=S(=O)(Nc1ccc(-c2ccc(N3CCCCCC3)nn2)cc1)c1cccc(C(F)(F)F)c1`?
TDP1 cell noCPT: inconclusive; TDP1 cell CPT: 15µM*; ATXN2 expr inh: -4%; HepG2 tox: -15%; TGFb inhibitor: inconclusive; S2 tox: inactive

Results for CCOc1ccc(CONS(=O)(=O)c2ccc(NC(C)=O)cc2)cc1Cl ?
TDP1 cell noCPT: 9.2µM*; TDP1 cell CPT: inconclusive; ATXN2 expr inh: -18%; HepG2 tox: -25%; TGFb inhibitor: inconclusive; S2 tox: inactive

Results for CC1CC(C)CN(C(=O)CCCn2c(=O)c3cccn3c3cccnc32)C1 (centres undefined) ?
TDP1 cell noCPT: 1%; TDP1 cell CPT: -20%; ATXN2 expr inh: -20%; HepG2 tox: -3%; TGFb inhibitor: 1%; S2 tox: inactive

How did Cc1cc(C(=O)NN)c(Cl)cc1Cl do in these assays?
TDP1 cell noCPT: 0%; TDP1 cell CPT: -20%; HepG2 tox: -5%; TGFb inhibitor: 0%; S2 tox: inactive

What do the screens show for `Cc1ccc(S(=O)(=O)N2CCOCC2)cc1C(=O)Nc1nc2ccccc2[nH]1`?
TDP1 cell noCPT: inconclusive; TDP1 cell CPT: -15%; ATXN2 expr inh: 2%; HepG2 tox: 3%; TGFb inhibitor: inconclusive; S2 tox: inactive

What do the screens show for `COc1ccc(CNC(=O)CSc2ccsc2[N+](=O)[O-])cc1`?
TDP1 cell noCPT: -8%; TDP1 cell CPT: inconclusive; ATXN2 expr inh: 68%; HepG2 tox: 0%; TGFb inhibitor: -3%; S2 tox: inactive
